Screens: PubChem, National Center for Advancing Translational Sciences (NCATS)
A selection: hits, their analogues and other compounds. The true share with any hit is near 0.41%.
GLA inh pH 4.5: qHTS Assay for Inhibitors of Human alpha-Galactosidase at pH 4.5; purified enzyme, 4-MU-alpha-Gal fluorescence, pH 4.5; activity change, negative = inhibition, % at 105 µM; 230,000 tested, under 10 active; AID 1467, 2008
aGlu spleen mod: qHTS Assay for Inhibitors and Activators of Human alpha-Glucosidase From Spleen Homogenate. 240,000 compounds, 0.006% hits. AID 2112, 2009. Potency, µM (top dose mostly 79.9 µM), actives largely listed as inhibitors. Lysosomal alpha-glucosidase (Homo sapiens), P10253. human spleen homogenate, 4-MU-alpha-glucoside fluorescence
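Human spleen homogenate (1 ug) incubated with compounds and 1 mM 4-methylumbelliferyl-alpha-D-glucopyranoside in pH 5.0 citrate/phosphate buffer, 37 C, 40 min. Stopped at pH 10; 4-MU fluorescence (Ex 365/Em 440 nm); AC50 by Hill fit.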
aGal spleen mod: qHTS Assay for Inhibitors and Activators of Human alpha-Galactosidase From Spleen Homogenate | Potency, µM (series often up to 80 µM), actives largely listed as inhibitors | 240,000 compounds, 0.008% hits | Alpha-galactosidase A (Homo sapiens), P06280 | human spleen homogenate, 4MU-alpha-Gal fluorescence, 40 min
Target sequence (P06280 32-429 limits assumed): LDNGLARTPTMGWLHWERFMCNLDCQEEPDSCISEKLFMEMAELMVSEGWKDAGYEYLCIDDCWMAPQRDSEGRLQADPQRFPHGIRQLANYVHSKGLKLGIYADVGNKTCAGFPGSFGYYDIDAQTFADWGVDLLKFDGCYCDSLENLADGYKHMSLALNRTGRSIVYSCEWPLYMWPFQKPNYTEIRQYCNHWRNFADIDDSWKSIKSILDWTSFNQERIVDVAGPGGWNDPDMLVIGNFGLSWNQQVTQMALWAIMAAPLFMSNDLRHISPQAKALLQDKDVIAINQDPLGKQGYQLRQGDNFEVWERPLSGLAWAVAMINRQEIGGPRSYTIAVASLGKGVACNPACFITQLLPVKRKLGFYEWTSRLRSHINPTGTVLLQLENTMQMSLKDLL
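Human spleen homogenate (1 ug) as enzyme source, 4-methylumbelliferyl-alpha-D-galactopyranoside 1 mM final, citrate/phosphate pH 5.0 with 0.01% Tween-20. Compounds 40 min at 37C, NaOH/glycine stop; fluorescence Ex 365/Em 440, Hill-fit AC50.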
GAA inhib: qHTS Assay for Inhibitors of Human alpha-Glucosidase as a Potential Chaperone Treatment of Pompe Disease. Lysosomal alpha-glucosidase (Homo sapiens), P10253. purified human GAA, 4-MU-alpha-glucoside fluorescence. Potency, µM (series often up to 76.9 µM), hits mostly inhibitors. 200,000 compounds, 0.005% hits. AID 1466, 2008
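Compounds are titrated up to 77 uM against 4 nM human enzyme. Substrate 4-methylumbelliferyl-alpha-D-pyranoside (400 uM) reacts 20 min at room temperature in pH 5.0 buffer; liberated 4-methylumbelliferone is read at 440 nm.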
N370S GC: qHTS Assay for Inhibitors and Activators of N370S glucocerebrosidase as a Potential Chaperone Treatment of Gaucher Disease | Potency, µM (series often up to 59.4 µM), most hits filed as inhibitors | AID 2101, 2009 | 330,000 compounds, 0.092% hits | N370S GC spleen homogenate, 4MU-glucoside fluorescence
GAA glycogen mod: qHTS Assay for Inhibitors and Activators of Human alpha-Glucosidase Cleavage of Glycogen | recombinant GAA, glycogen substrate, Amplex Red glucose oxidase fluorescence | Potency, µM (top dose mostly 76.4 µM), hits mostly inhibitors | Lysosomal alpha-glucosidase (Homo sapiens), P10253 | 300,000 compounds, 0.38% hits | AID 2100, 2009;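 further: the screen sought inhibitors and activators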
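Recombinant enzyme (4 nM final) with compounds titrated up to 77 uM and bovine liver glycogen (30 ug) in citrate pH 5.0, 0.01% Tween-20, 37 C 40 min. Released glucose detected by Amplex Red/glucose oxidase (Ex 573/Em 610); AC50 from Hill fits.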
Each line names hits and unclear results; the compound was inactive in the other large screens; ! = not confirmed by another sample. The call rests on the fitted dose curve; in most records, active means well fitted curve in the direction sought with a large enough effect; inconclusive means small, poorly fitted or top-dose-only effect, or another doubt; inactive means no such curve, though single readings can be large; an effect the other way counts as inactive or inconclusive.

CCN(C(=O)CN1CCN(c2ccc(O)cc2)CC1)c1c(N)n(Cc2ccccc2)c(=O)[nH]c1=O	GAA glycogen mod 18µM
CSc1ccc(-c2nc3cccc(C)n3c2Nc2ccc(Cl)cc2)cc1	GAA glycogen mod 5.6µM (no result: GLA inh pH 4.5, aGlu spleen mod, aGal spleen mod, GAA inhib, N370S GC)
COc1ccc(OC)c(Cc2nnc(CCC(=O)NCc3ccc(C)s3)o2)c1	GAA glycogen mod 10µM
CCOC(=O)Cc1csc(NC(=O)NC2(C(F)(F)F)Oc3cc(Cl)c(Cl)cc3O2)n1	GAA glycogen mod 8.8µM
O=C(O)CC[C@@H](C(=O)O)N1C(=O)c2ccccc2C1=O	aGal spleen mod 7.9µM! (no result: GAA inhib)
COc1ccccc1-c1nnc(SCC(=O)c2ccc(Cl)cc2)n1-c1ccccc1	none (no result: GLA inh pH 4.5, aGlu spleen mod, aGal spleen mod, GAA inhib, N370S GC)
CC(C)=NOCc1ccc(-c2cc(-c3ccccc3)no2)cc1	none (no result: GLA inh pH 4.5, GAA inhib, GAA glycogen mod)
O.O.[Mn].[Mn].[Mn].[OH-].[OH-]	none (no result: GLA inh pH 4.5, GAA inhib, GAA glycogen mod)
COc1cc(/C=C2\NC(=S)N(C)C2=O)ccc1O	GLA inh pH 4.5 inconclusive, GAA inhib inconclusive, GAA glycogen mod 10µM
COc1ccc(-c2c3c(=O)n(C)c(=O)n(C)c3c3c(-c4ccccc4)nc4ccccc4n23)cc1	none (no result: GLA inh pH 4.5, aGlu spleen mod, aGal spleen mod, GAA inhib, N370S GC)
CCOC(=O)Cc1csc(NC(=O)Cc2ccc(Cl)cc2)n1	none (no result: GAA inhib)
CCc1c2c(nc3ccc4c(c13)OCCO4)-c1nc3ccccc3c(=O)n1C2	none (no result: GLA inh pH 4.5, GAA inhib, GAA glycogen mod)
CC(CCc1ccccc1)NC(=O)CN1CCN(Cc2ccccc2)C1=O (configuration not stated)	none
CC(C)NCC(O)Cn1c2c(c3ccccc31)CCc1c-2cnn1-c1ccccc1 (configuration not stated)	GAA glycogen mod 31µM
COC(=O)C1=C(C(=O)OC)[C@@H]2N(C)c3ccccc3[C@@]23C[C@@H](C(=O)OC)N(S(=O)(=O)c2ccc4c(c2)OCCN4C)C3=N1	none (no result: GAA inhib, GAA glycogen mod)
CCCCCCCCCCCCC/C=C/C(O)C(COP(=O)(O)OCCN)NC(=O)CCCCCCCCCCCCCCCCC (configuration not stated)	none (no result: GLA inh pH 4.5, GAA inhib, GAA glycogen mod)
CC(=O)n1c2ccccc2c2nc(NC(C)C)sc21	none
CC(=O)Nc1ccc(N/C=C/C(=O)C(C)(C)C)cc1	none
CNC(=S)Nc1ccc(Nc2ccccc2)cc1	GAA glycogen mod 25µM
CCc1cccc(NC(=O)CSc2nncn3c2cc2sccc23)c1	none (no result: GLA inh pH 4.5, aGlu spleen mod, aGal spleen mod, GAA inhib, N370S GC)
Cc1cc(NC2CCCCC2)nc(NCc2ccccc2)n1	N370S GC 17.8µM
O=C(NNC(=O)c1cccs1)c1ccco1	GAA inhib inconclusive
Cc1ccc(C)c(Cn2c3ccccc3c3cnn(CC(=O)NC4CCC(C)CC4)c(=O)c32)c1 (configuration not stated)	none (no result: GLA inh pH 4.5, aGlu spleen mod, aGal spleen mod, GAA inhib, N370S GC)
CC(C)=CC[C@@H](O)C1=CC(=O)c2c(O)ccc(O)c2C1=O	none (no result: GLA inh pH 4.5, GAA inhib, GAA glycogen mod)
Cc1ccc(/C(O)=C/c2nc3cc(C)ccc3oc2=O)cc1	GAA glycogen mod 15.8µM (no result: GAA inhib)
CC(C)C[C@H](NC(=O)[C@H](CC(C)C)NC(=O)[C@H](CCC(N)=O)NC(=O)[C@H](CO)NC(=O)[C@@H]1CCCN1C(=O)[C@H](CO)NC(=O)[C@H](CO)NC(=O)[C@@H](NC(=O)[C@H](Cc1cnc[nH]1)NC(=O)[C@H](CCC(=O)O)NC(=O)[C@H](Cc1ccc(O)cc1)NC(=O)[C@H](CCCCN)NC(=O)[C@H](CCC(N)=O)NC(=O)[C@H](Cc1ccc(O)cc1)NC(=O)[C@H](CC(=O)O)NC(=O)[C@@H](NC(=O)[C@@H]1CCCN1C(=O)[C@H](CC(=O)O)NC(=O)[C@H](CC(N)=O)NC(=O)[C@H](CC(=O)O)NC(=O)CNC(=O)[C@H](CC(=O)O)NC(=O)[C@@H]1CCCN1C(=O)[C@H](CCC(N)=O)NC(=O)[C@H](Cc1ccc(O)cc1)NC(=O)[C@H](C)NC(=O)[C@H](Cc1c[nH]c2ccccc12)NC(=O)[C@H](Cc1ccccc1)NC(=O)[C@@H](NC(=O)[C@@H](N)CO)[C@@H](C)O)[C@@H](C)O)[C@@H](C)O)C(=O)N[C@@H](C)C(=O)N1CCC[C@H]1C(=O)NCC(=O)N[C@@H](CC(=O)O)C(=O)N[C@@H](Cc1ccc(O)cc1)C(=O)O	none (no result: GLA inh pH 4.5, GAA inhib, GAA glycogen mod)
NC(N)=N/N=C/c1ccc(OCc2ccccc2Cl)cc1	N370S GC 22µM
CCCCc1c(C)c(C#N)c2nc3ccccc3n2c1Nc1c(C)n(C)n(-c2ccccc2)c1=O	GAA glycogen mod inconclusive
O=[N+]([O-])c1ccc(N/N=C/c2cccc(O)c2O)cc1	GAA glycogen mod inconclusive (no result: GLA inh pH 4.5, aGlu spleen mod, aGal spleen mod, GAA inhib)
Cc1ccc(C)c(NNC(N)=S)c1	GAA glycogen mod 9.92µM
CC(/C=C/C(=O)NO)=C\[C@@H](C)C(=O)c1ccc(N(C)C)cc1	N370S GC 18µM! (no result: GAA inhib, GAA glycogen mod)
Cc1ccc(S(=O)(=O)N/N=C/c2ccc(O)cc2O)cc1[N+](=O)[O-]	GAA glycogen mod 25µM (no result: GAA inhib)
Cc1cccc(C)c1Nc1c(-c2ccsc2)nc2cccc(C)n12	none (no result: GLA inh pH 4.5, aGlu spleen mod, aGal spleen mod, GAA inhib, N370S GC)
C/C(=N\Nc1ccc(C(=O)O)cc1)c1ccc2c(c1)Nc1ccccc1S2	GAA glycogen mod 11µM (no result: GAA inhib)
Nc1cc(Cl)c(N)cc1Cl	GAA glycogen mod 28µM
Cc1c2c(c(O)c3c(O)cccc13)C(=O)O[C@H]2C1C(N(C)C)C(O)=C(C(N)=O)C(=O)[C@H]1O (some centres not stated)	none (no result: GLA inh pH 4.5, GAA inhib, GAA glycogen mod)
